Assay outcomes (PubChem)
C diff growth – inhibitors of Clostridium difficile growth; 0.25% of 86,000 active; Clostridium difficile clinical isolate growth, OD600, 24 h; active compounds read low; growth activity, negative = inhibition, % at 16 µg/mL (by protocol);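 active means mean growth activity at or below -80% and every replicate also at or below -80%; inconclusive means mean at or below -80% but some replicate above -80%; inactive means mean growth activity above -80%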
T cruzi growth – blocks T. cruzi growth in NIH3T3 culture | T. cruzi beta-gal in NIH3T3, GalScreen luminescence, 90 h | inhibition, % at 8.34 µM | 5.9% of 77,000 active;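 active means mean inhibition above about 93%, with at least 55% of replicates each passing it, limit read from the data, passing the limit was not always enough; inconclusive means only one of those two conditions holds; inactive means neither condition holds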
Pf Dd2 inh – blocks growth of Plasmodium falciparum Dd2 parasites; P. falciparum Dd2 growth, SYBR Green, 72 h; active compounds read low; activity change, % at 10 µM; 2.3% of 94,000 active; in the data active means activity change below about -80%; inconclusive means no clear call, values can overlap the other calls
Numbers stand for hits; - = inactive; ? = inconclusive; . = not tested or not shown; ! = not confirmed by another sample. Shown are actives, neighbours in structure and some others; about 6.8% of the full set was active somewhere.

SMILES | C diff growth | T cruzi growth | Pf Dd2 inh
N#Cc1cccc(-c2ccc3c(c2)[C@@H]2[C@@H](CCN2Cc2ccc4c(c2)OCO4)[C@@H](CO)N3)c1 | -98 | - | -
Cc1ccc(S(=O)(=O)N(C)C[C@@H]2Oc3ccc(NC(=O)CCCN(C)C)cc3CC(=O)N([C@H](C)CO)C[C@H]2C)cc1 | - | - | -
C[C@@H]1CN([C@H](C)CO)C(=O)c2cc(NC(=O)Nc3ccccc3)ccc2O[C@@H](C)CCCCO[C@@H]1CN(C)Cc1ccc(Cl)c(Cl)c1 | - | - | -85.1
COc1cccc(S(=O)(=O)N2C[C@@H]3N[C@H](C2)C3c2ccc(/C=C/c3ccccc3)cc2)c1 (stereo not given in full) | -94! | . | -
COc1ccc2c3c([nH]c2c1)[C@@H](CO)N(C(=O)C1CCCC1)CC31CCN(Cc2nccs2)CC1 | - | . | -
COc1ccc2c3c(n(C)c2c1)[C@H](CO)N(C(=O)c1ccccc1)CC31CN(CC2CC2)C1 | - | . | -
Cc1ccc(S(=O)(=O)N2C[C@@H]3N[C@H](C2)C3c2ccc(/C=C/c3ccccc3)cc2)cc1 (stereo not given in full) | -95! | . | -
O=C(Nc1ccc(F)cc1)N1[C@@H]2CNC[C@H]1C2c1ccc(/C=C/c2ccccc2)cc1 (stereo not given in full) | -101.1! | . | -
C[C@H](CO)N1C[C@H](C)[C@@H](CN(C)C(=O)Nc2ccc(C(F)(F)F)cc2)OCCCC[C@H](C)Oc2ccc(NC(=O)Nc3ccc4c(c3)OCO4)cc2C1=O | - | 119 | -
C[C@@H]1CCCCO[C@H](CN(C)C(=O)C2CCCCC2)[C@@H](C)CN([C@@H](C)CO)C(=O)c2cc(NC(=O)Cc3ccccc3)ccc2O1 | - | - | -85
COc1ccccc1NC(=O)N1CC(=O)N2[C@H](CO)[C@H](c3ccc(-c4cccc(C)c4)cc3)[C@@H]2C1 | - | . | -
C[C@H]1CN([C@@H](C)CO)C(=O)Cc2cc(NC(=O)C3CC3)ccc2O[C@@H]1CN(C)C(=O)Nc1ccc2c(c1)OCO2 | - | - | -
CC(C)CC#Cc1cnc2c(c1)C(=O)N([C@@H](C)CO)C[C@H](C)[C@@H](CN(C)S(C)(=O)=O)O2 | - | - | -
C[C@@H]1CN([C@@H](C)CO)C(=O)c2cc(NC(=O)Nc3ccc(C(F)(F)F)cc3)ccc2O[C@@H](C)CCCCO[C@@H]1CN(C)C(=O)Nc1ccccc1 | - | . | -
C[C@H](O)C#Cc1ccc2c(c1)O[C@@H](CN(C)C(=O)Nc1ccccc1)[C@H](C)CN([C@H](C)CO)S2(=O)=O | - | - | -
C[C@H]1CN([C@@H](C)CO)C(=O)c2cccc(NC(=O)C3CCOCC3)c2O[C@@H]1CN(C)Cc1ccc(Cl)c(Cl)c1 | - | - | -
O=C(c1cccc(F)c1)N1CC[C@@H]2[C@@H](CO)Nc3ccc(-c4cccc(F)c4)cc3[C@@H]21 | - | - | -
C[C@H](CO)N1C[C@H](C)[C@H](CN(C)Cc2ccccc2)Oc2ncc(C#Cc3ccc(F)cc3)cc2C1=O | - | - | -
COc1ccc(S(=O)(=O)N(C)C[C@H]2OCCCC[C@H](C)Oc3ccc(NC(=O)NC4CCCCC4)cc3C(=O)N([C@@H](C)CO)C[C@H]2C)cc1 | - | - | -81
COc1ccc2c3c(n(C)c2c1)[C@@H](CO)N(C(=O)c1ccc(F)cc1)CC31CN(CC2CCOCC2)C1 | - | . | -88
C[C@@H]1CCCCO[C@H](CN(C)C(=O)c2ccccc2)[C@@H](C)CN([C@H](C)CO)C(=O)c2cc(NC(=O)Nc3ccc4c(c3)OCO4)ccc2O1 | - | - | -
O=C1CN(S(=O)(=O)c2ccccc2)C[C@@H]2[C@H](c3ccc(C#CCc4ccccc4)cc3)[C@H](CO)N12 | - | . | -
C[C@@H]1CN([C@H](C)CO)C(=O)c2cccc(NC(=O)CCCCCC(=O)Nc3ccccc3N)c2O[C@H]1CN(C)Cc1ccccc1 | - | . | -88
CN(C)C(=O)c1ccc(-c2ccc3c(c2)[C@@H]2[C@@H](CCN2C(=O)Cc2ccccn2)[C@@H](CO)N3C)cc1 | - | - | -
COCCNC(=O)C[C@@H]1C[C@H]2c3cc(NC(=O)CC4CC4)ccc3O[C@H]2[C@H](CO)O1 | - | - | -
SMILES | C diff growth | T cruzi growth | Pf Dd2 inh
COc1ccc(NC(=O)N(C)C[C@H]2Oc3cc(C#CCC(C)C)ccc3S(=O)(=O)N([C@H](C)CO)C[C@@H]2C)cc1 | - | - | -
C[C@H]1CN([C@@H](C)CO)C(=O)c2cccc(NC(=O)CCCCCC(=O)Nc3ccccc3N)c2O[C@@H]1CN(C)Cc1ccc(-c2ccccc2)cc1 | - | . | -93
CO[C@@H](CN(C)C(=O)c1cnccn1)[C@H](C)CN([C@@H](C)CO)S(=O)(=O)c1ccc(Cl)cc1 | . | - | -
CO[C@H]1CC[C@H]2CCOc3c(C#N)cccc3C(=O)N(C)C[C@H](C)C(=O)N(C)C[C@H]1O2 | . | - | -
CCC(=O)N1CC(=O)N2[C@H](CO)[C@H](c3ccc(C#CC4CCCCC4)cc3)[C@H]2C1 | - | . | -
Cc1ccc(S(=O)(=O)Nc2ccc3c(c2)C(=O)N([C@@H](C)CO)C[C@H](C)[C@@H](CN(C)S(=O)(=O)c2ccc(Cl)cc2)OCCCC[C@@H](C)O3)cc1 | - | - | ?
O=C(Nc1ccc(C(F)(F)F)cc1)N1[C@@H]2CNC[C@H]1C2c1ccc(/C=C/c2ccccc2)cc1 (stereo not given in full) | -102.6! | . | ?
O=C(C[C@H]1C[C@H]2c3cc(NC(=O)CC4CC4)ccc3O[C@H]2[C@@H](CO)O1)NCc1cccnc1 | - | - | -
CO[C@H]1CN(C)C(=O)c2ccc(NC(=O)NC(C)C)cc2OC[C@H](C)N(S(C)(=O)=O)C[C@@H]1C | - | . | -
C[C@@H]1CN([C@@H](C)CO)C(=O)c2cc(NS(C)(=O)=O)ccc2O[C@@H](C)CCCCO[C@H]1CN(C)Cc1ccc(C(F)(F)F)cc1 | - | . | -
CCCNC(=O)N1[C@H](CO)[C@@H](c2ccccc2)C12CN(CCC(F)(F)F)C2 | - | . | -
CCC(=O)N1CC2(CN(C(=O)Nc3ccccc3F)C2)c2c([nH]c3cc(OC)ccc23)[C@@H]1CO | - | . | -
COc1ccc2c3c([nH]c2c1)[C@@H](CO)N(Cc1ccccc1F)CC31CCN(C(=O)C2CCOCC2)CC1 | - | . | -91
C[C@H](C(=O)N(C)C[C@H]1OCc2ccccc2-c2c(n(C)c3ccccc23)C(=O)N([C@H](C)CO)C[C@H]1C)c1ccccc1 | - | . | -
Cc1ccccc1-c1ccc([C@H]2[C@H]3CN(S(C)(=O)=O)CCCCN3[C@H]2CO)cc1 | - | - | -
Cc1ccc(S(=O)(=O)N2C[C@@H]3N[C@H](C2)C3c2ccc(-c3ccncc3)cc2)cc1 (stereo not given in full) | - | . | -81!
COc1ccc2c3c([nH]c2c1)[C@@H](CO)N(C(=O)Nc1cccc(F)c1)CC31CN(S(=O)(=O)c2ccccc2)C1 | . | . | -
Cc1ccc(S(=O)(=O)N(C)C[C@H]2OCCCC[C@@H](C)Oc3ccc(NS(=O)(=O)c4ccc(Cl)cc4)cc3C(=O)N([C@H](C)CO)C[C@@H]2C)cc1 | - | - | -
O=C(Nc1ccccc1)N[C@@H]1CC[C@@H](CCNS(=O)(=O)c2cccc(F)c2)O[C@@H]1CO | - | - | -
C[C@H](CO)N1C[C@H](C)[C@H](CN(C)Cc2ccccc2)OCCCC[C@H](C)Oc2ccc(NC(=O)c3ccncc3)cc2C1=O | - | - | -
C[C@@H]1CN([C@H](C)CO)C(=O)c2cc(NC(=O)Nc3ccc4c(c3)OCO4)ccc2O[C@@H](C)CCCCO[C@H]1CN(C)Cc1ccc(Cl)c(Cl)c1 | - | - | -89.1
